Experimental data taken from ChEMBL document CHEMBL3988442, “University of Dundee, Small-Polar-MMV Screening Library” (2021).
The campaign covered roughly 69,000 compounds. About 30 (0.04%) showed an effect of 50% or more. This excerpt belongs to a sample that is enriched for strong results.

Target: T1, Histidine--tRNA ligase (Trypanosoma cruzi (strain CL Brener)) (UniProt Q4DA54)
T1 sequence (whole entry): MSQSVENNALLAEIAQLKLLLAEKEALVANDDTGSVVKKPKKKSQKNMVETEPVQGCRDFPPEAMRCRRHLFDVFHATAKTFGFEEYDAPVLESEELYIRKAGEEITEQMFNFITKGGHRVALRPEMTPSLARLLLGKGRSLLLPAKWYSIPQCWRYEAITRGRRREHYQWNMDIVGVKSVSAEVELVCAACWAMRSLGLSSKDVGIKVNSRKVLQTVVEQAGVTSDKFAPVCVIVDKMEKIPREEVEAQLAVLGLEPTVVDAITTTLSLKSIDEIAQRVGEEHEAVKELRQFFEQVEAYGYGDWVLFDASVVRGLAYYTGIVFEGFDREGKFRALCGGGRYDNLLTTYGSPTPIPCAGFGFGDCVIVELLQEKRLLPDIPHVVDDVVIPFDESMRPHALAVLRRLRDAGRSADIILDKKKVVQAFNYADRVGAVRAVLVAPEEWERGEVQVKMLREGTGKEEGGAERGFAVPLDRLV
Test: Trypanosoma cruzi histidyl tRNA synthetase (Tc-HisRS)
Format: functional
Design: scale not given: direction of the effect not stated beside the values
Conditions: 30 µM

In order of rising Percent Effect:
1. O=C1CC[C@H]2[C@H](CCN2C(=O)C2CCCO2)N1Cc1ccncc1 (stereo partly drawn)  -3.83%
2. Nc1nc2c(s1)C(c1c(F)cccc1Cl)CC(=O)N2 (stereo not drawn)  -3.73%
3. Cc1csc(CN2CC[C@H]3C[C@H](c4nnc(C)[nH]4)O[C@@H]3C2)n1  -2.48%
4. O=C(O)[C@]12CCCN(CC3CCOC3)C[C@H]1CN(c1ncccn1)C2 (stereo partly drawn)  -2.21%
5. O=C(c1ccsc1)N1C[C@@H]2CCN(c3cccnc3)C[C@@H]2C1  -1.97%
6. Cc1nc(CO[C@H]2CN(C(=O)c3cccnc3)[C@@H]3COC[C@H]23)cs1  -1.03%
7. O=C(N1CCOCC1)[C@@]12CCO[C@@H]1CCN(CC1CCCC1)C2  0%
8. CCN(CC)CCNC(=O)CCc1c(C)nn(-c2ccccc2Cl)c1C  0%
9. O=C1CC[C@@H]2[C@@H](CCN2C(=O)C2CCOCC2)N1CC1CC1  0%
10. CC1=CC[C@@H]2CN(C(=O)c3ccc(-c4nnn(C)n4)cc3)C[C@@H]2C1  0.8%
11. Cc1cc(C(=O)N2C[C@@H]3COC[C@]3(c3nnc(C)o3)C2)on1  0.99%
12. CC(C)Oc1ccccc1C1CC(=O)Nc2nc(N3CCOCC3)sc21 (stereo not drawn)  1.24%
13. O=C(c1ccco1)N1CCO[C@@H]2CN(Cc3nccs3)CC[C@@H]2C1  2.21%
14. Cc1ccc2nc(C(=O)N3CCCC[C@]4(C)NC(=O)CCC[C@H]34)cn2c1  2.24%
15. CCN(CC)CCNC(=O)CCc1c(C)nn(-c2ccc(Cl)cc2)c1C  2.27%
16. Cc1ccc(C(=O)N2CC[C@@H]3[C@H]2CCC(=O)N3c2ccccc2)o1  2.73%
17. COc1ccc(CN2CCN(C(=O)N(C)C)[C@@H]3CS(=O)(=O)C[C@@H]32)cc1F  3.06%
18. CCCN1CC[C@@H]2[C@@H](CO[C@H]2CNC(=O)c2nccn2C)C1  3.09%
19. CNc1nc2c(s1)C(c1cccc(F)c1F)CC(=O)N2 (stereo not drawn)  3.26%
20. CNC(=O)[C@@]12CCC3(CCN(C(=O)COC)CC3)[C@@H]1CN(S(C)(=O)=O)C2  3.74%
21. CCC1=N[C@@]2(CC[C@@H]3CN(C(=O)NCc4ccccc4)C[C@@H]32)C(=O)N1C  3.83%
22. COC[C@H]1CNC(=O)[C@@H]2CCN(Cc3cccc(C)n3)CC[C@H]12  3.92%
23. CC(C)=CCN1CCN(Cc2nc3ccccc3[nH]2)[C@H]2CS(=O)(=O)C[C@H]21  4.35%
24. Cc1ccc(CN2C[C@@H]3COC[C@]3(COc3ccc(C#N)cn3)C2)o1  4.39%
25. Cc1occc1C(=O)N1C[C@@H]2OCCN(CCN3CCCC3)[C@@H]2C1  4.9%
26. CCc1nccn1CC(=O)N1C[C@H]2CC[C@@H]1CN(c1ncccn1)C2  5.46%
27. CN(C)C(=O)[C@H]1C[C@@H]2CN(S(=O)(=O)c3ccccc3)C[C@H]1O2  5.91%
28. Cc1ccc(S(=O)(=O)N2C[C@H]3C[C@H](NC(=O)c4ccnn4C)[C@H]3C2)cc1  5.95%
29. O=C(NCc1ccccc1)[C@H]1C[C@@H]2CN(S(=O)(=O)C3CC3)C[C@H]1O2  6.01%
30. CN(C)C(=O)COC[C@H]1CC[C@@H]2[C@@H](CCN2Cc2ccco2)O1  7.04%
31. O=C1[C@H]2CN(c3cnccn3)C[C@H]2CN1CC1CC1  7.22%
32. O=C(CSc1nc2nncc-2c(O)n1-c1ccccc1)N1CCOCC1  7.22%
33. Cc1ncccc1NC(=O)[C@@H]1CCO[C@@H]2CCN(c3ccccc3)C[C@@H]21  7.26%
34. CO[C@H]1C[C@@H]2CN(C(=O)c3ccc(C)s3)C[C@@H]2C1  8.05%
35. O=C(c1ccc(F)cc1)N1C[C@@H]2COC[C@]2(COc2cccnc2)C1  8.47%
36. O=C(NCc1ccco1)[C@H]1CC[C@@H]2[C@@H](CCN2C2CCC2)O1  8.54%
37. Cc1noc([C@@H]2C[C@H]3OCC[C@H]3N(Cc3cc(C)c(C)o3)C2)n1  8.87%
38. O=C(CCc1ccccc1)N[C@H]1CC[C@@]2(CCC(=O)N2)CC1  9.71%
39. CCOc1cccc(C2CC(=O)NCc3nc(N4CCCC4)sc32)c1 (stereo not drawn)  9.84%
40. Cc1cccc(CN2CC[C@@H]3[C@@H](CO[C@H]3CNc3ncccn3)C2)n1  10.5%
41. CN(C)C(=O)[C@H]1C[C@H]2OCC[C@H]2N(Cc2ccc3ccccc3n2)C1  12.8%
42. COCCN1C[C@H]2CC[C@@H]1CN(C(=O)CCc1c(C)nn(C)c1C)C2  13.1%
43. Cc1cc(=O)n(C)cc1NC(=O)Cc1ccc(C(F)(F)F)cc1  14.2%
44. Cc1cc(=O)n(C)cc1NC(=O)Cc1cccc(F)c1  14.2%
45. CNc1nc2c(s1)C(c1ccccc1F)CC(=O)N2 (stereo not drawn)  14.9%
46. O=C1CC(c2ccccc2Br)c2sc(N3CCOCC3)nc2N1 (stereo not drawn)  16.1%
47. CNc1nc2c(s1)C(c1ccccc1Cl)CC(=O)N2 (stereo not drawn)  17.4%
48. Fc1ccc(F)c(CN2CCC(c3cc4ncccc4cn3)CC2)c1  29.2%
49. CNc1nc2c(s1)C(c1c(Cl)cccc1Cl)CC(=O)N2 (stereo not drawn)  31.5%
50. O=C1CC(c2ccccc2C(F)(F)F)c2sc(N3CCOCC3)nc2N1 (stereo not drawn)  33.5%
51. Fc1cccc(CN2CCC(c3cc4ncccc4cn3)CC2)c1F  33.9%
52. CNc1nc2c(s1)C(c1cccc(Cl)c1Cl)CC(=O)N2 (stereo not drawn)  34.8%
53. CCCn1cc(NC(=O)c2ccc(S(=O)(=O)CC)cc2)ccc1=O  35%
54. CCCn1cc(NC(=O)c2ccncc2)ccc1=O  38.3%
55. CNc1nc2c(s1)C(c1c(F)cccc1Cl)CC(=O)N2 (stereo not drawn)  52.2%
56. CCCn1cc(NC(=O)c2ccc(S(C)(=O)=O)cc2)ccc1=O  56.7%
57. Cc1cc(=O)n(C)cc1NC(=O)Cc1cc(F)ccc1F  57.9%
58. CCN(CC)CCNC(=O)CCc1c(C)nn(-c2ccccc2Br)c1C  61.4%
59. COc1cccc(C2CC(=O)Nc3nc(N4CCOCC4)sc32)c1OC (stereo not drawn)  65.2%
60. COc1ccc(C)cc1CN1CCC(c2cc3ncccc3cn2)CC1  66.2%
61. COc1cccc(C2CC(=O)Nc3nc(N)sc32)c1OC (stereo not drawn)  70.7%
62. COc1ccccc1C1CC(=O)Nc2nc(N3CCCCC3)sc21 (stereo not drawn)  74.5%
63. COc1cccc(C2CC(=O)Nc3nc(N4CCCCC4)sc32)c1OC (stereo not drawn)  74.5%
